# From PubChem
# SARS PLpro yeast: qHTS of Yeast-based Assay for SARS-CoV PLP; S. cerevisiae expressing SARS-CoV PLpro, growth rescue; Potency, µM (highest dose often 32.9 µM), usual class: activators; actives 0.19% (n = 330,000); calls by dose curve; note: nearly all actives have a fitted effect of over 55% in size
# Pf growth 96h: Primary qHTS for delayed death inhibitors of the malarial parasite plastid, 96 hour incubation; P. falciparum luciferase reporter growth, 96 h; Potency, µM (series often up to 28.7 µM), actives largely listed as inhibitors; actives 6.9% (n = 320,000)
#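 Delayed-death screen, second-generation endpoint: infected erythrocytes, 2% hematocrit, 0.05% parasitemia final; 96 hours at 37 C, 5% CO2; luciferase detection reagent; luminescence decrease equals reduced growth.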
# Shiga inhibitor: A qHTS for Small Molecule Inhibitors of Shiga Toxin. Vero cells, Shiga toxin protein synthesis inhibition reporter. inhibition, % at 38.7 µM. actives 9.2% (n = 290,000); in the data active = inhibition mostly above about 28%, no sharp cut-off; inactive = mostly below about 43%
# Pf growth 48h: Primary qHTS for delayed death inhibitors of the malarial parasite plastid, 48 hour incubation; P. falciparum luciferase growth in erythrocytes, 48 h; Potency, µM (titrated, usually from 28.7 µM), hits mostly inhibitors; actives 5.9% (n = 310,000)
#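 Luminescence readout; reporter = integrated firefly luciferase in P. falciparum. RBC culture at 2% hematocrit, 0.1% parasitemia final, 37 C/5% CO2; decreased signal taken as growth inhibition.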
# AMA1 RON2 block: qHTS for Inhibitors of AMA1-RON; Towards Development of Antimalarial Drug Lead: Primary Screen; AlphaScreen AMA1-biotinylated RON2 peptide binding; Plasmodium falciparum AMA1 (3D7) - RON2 peptide interaction; Potency, µM (doses to about 58.2 µM), usual class: inhibitors; actives 0.2% (n = 360,000); note: nearly all actives have a fitted effect of over 45% in size
#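 AMA1 (3D7) with his tag at 25 nM final met compounds first, then biotinylated RON2 peptide at 25 nM; detection used donor plus acceptor beads, 10 µg/mL apiece, read by AlphaScreen after 30 min at room temperature.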
# Cycloheximide cs: Cycloheximide Counterscreen for Small Molecule Inhibitors of Shiga Toxin | max response, % | cell reporter, cycloheximide protein synthesis inhibition counterscreen | actives 12% (n = 300,000) | AID 2314, 2010; in the data active = max response mostly above about 13%, no sharp cut-off; inactive = mostly below about 14%; note: read at 38.3 µM for the half of the compounds with a filed dose
# A number is an active result; 0 = inactive; ? = inconclusive; - = no result given; [ ] = remark or other dose. Only some compounds are listed: those with a hit (about 19% of all), similar ones and a draw of the others. Unless noted, calls come from the whole dose curve; as a rule, active = well fitted curve in the direction sought with a large enough effect; inconclusive = small, poorly fitted or top-dose-only effect, or another doubt; inactive = no such curve, though single readings can be large; an effect the other way counts as inactive or inconclusive.
SMILES,SARS PLpro yeast,Pf growth 96h,Shiga inhibitor,Pf growth 48h,AMA1 RON2 block,Cycloheximide cs
Nc1nc(CSc2nnnn2-c2ccccc2)nc(N2CCCc3ccccc32)n1,0,-,0,10µM,0,0
COc1cccc(CNC(=O)C2CCC(=O)N(CCc3cccc(F)c3)C2)c1 (stereo not drawn),?,0,0,0,0,0
COC(=O)c1ccccc1NC(=S)N1CCN(c2ccc(OC)cc2)CC1,0,0,0,0,?,0
O=C(CN1C(=O)CSc2ccccc21)Nc1ccc2c(c1)OCCO2,0,0,0,-,0,29
CC(C)(C)c1csc(NC(=O)c2cccs2)n1,0,?,71,0,0,44
Cc1cc(C)nc(-n2nc(C)cc2NC(=O)CN2CCC(C)CC2)n1,0,2.3µM,0,?,0,0
CCOC(=O)c1ccc2ncc(C(=O)OCC)c(NCc3ccco3)c2c1,0,1.7µM,0,-,0,27
COc1cc(NC(=S)N2CCC(C(O)(c3ccccc3)c3ccccc3)CC2)cc(OC)c1,0,2.1µM,0,0,0,0
CCCCN(C(=O)CSc1nc2ccccc2s1)c1c(N)n(CCCC)c(=O)[nH]c1=O,0,-,-,-,0,-
CCOC(=O)C1CCN(C(=O)C2CCC(=O)N(Cc3cccc(C(F)(F)F)c3)C2)CC1 (stereo not drawn),0,0,0,0,0,14
O=c1[nH]c(SCc2ccccc2)nc2[nH]ncc12,0,0,27.6,0,0,0
O=C(Nc1cc(Br)ccc1O)c1cc(-c2ccc3c(c2)OCO3)on1,0,0,76.5,?,0,14.8
CC(=O)NCC(=O)OCC(=O)c1ccc(Br)cc1,0,0,0,0,0,0
CCOc1ccccc1NC(=O)COn1nnc2ccccc21,0,-,0,0,0,16.8
Cc1ccc(S(=O)(=O)CCc2ccccn2)cc1,0,-,0,0,0,0
Cc1nnsc1S(=O)c1ccc(Cl)cc1 (stereo not drawn),0,1.65µM,0,-,0,0
COc1ccccc1NS(=O)(=O)c1cc(NC(=O)Nc2cccc(C)c2)ccc1N1CCCCC1,0,3.7µM,0,3.7µM,0,0
COc1ccc(NC(=O)NCc2cccnc2)cc1,0,?,0,0,0,0
COc1ccc(C=O)cc1OS(=O)(=O)c1ccc(NC(C)=O)cc1,0,?,0,?,0,0
Cc1ccc2nc(NCc3ccccc3)c(C=O)c(=O)n2c1,0,0,0,0,0,0
CCOC(=O)[C@]12CCCC=C1N(Cc1ccc3c(c1)OCO3)C(=O)[C@H](CC(=O)NCCC(C)C)C2,-,-,-,-,0,-
CCOc1ccc(NC(=O)CSc2ccc(-c3ccccn3)nn2)cc1,7.94µM,?,0,?,0,0
CCN1CCN(c2nc3c(C)cccn3c(=O)c2/C=C(\C#N)C(=O)NCCCOC)CC1,0,0,0,0,0,0
Cc1cc(C)n2c(SCC(=O)Nc3cc(C)on3)nnc2n1,0,0,0,0,0,0
CC/C(=N\NC(=S)Nc1ccccc1)c1c(O)[nH]c(=O)[nH]c1=O,0,?,31.9,0,0,28.7
SMILES,SARS PLpro yeast,Pf growth 96h,Shiga inhibitor,Pf growth 48h,AMA1 RON2 block,Cycloheximide cs
Cn1ncc2c(Nc3ccc(Br)cc3)nc(Nc3ccc(Br)cc3)nc21,0,9.3µM,0,2.1µM,0,0
COc1cc(C2C(C#N)=C(N)OC3=C2C(=O)CCC3)cc(OC)c1OC(=O)N1CCOCC1 (stereo not drawn),0,4.7µM,0,0,0,0
Cc1noc(C)c1COC(=O)CCCc1c[nH]c2ccccc12,0,?,0,12µM,0,0
O=C(Nc1ccc(-c2nnc3n2CCCCC3)cc1)c1ccco1,0,0,0,0,0,0
COc1cccc(-c2nn(C)c3sc(C(=O)N4CCOCC4)cc23)c1,0,2.3µM,0,-,0,0
O=C(OCc1ccccn1)C1CCN(C(=O)c2ccc(Cl)cc2)CC1,0,0,-,?,0,-
Cc1cc(C)n(-c2nc(N(c3ccccc3)c3ccccc3)nc(-n3nc(C)cc3C)n2)n1,0,?,0,2.6µM,0,0
Cc1ccccc1OCC(=O)O/N=C(\N)c1ccncc1,0,0,99,?,0,45
CCOc1ccc(/C=C\C(C)=N\O)cc1,0,0,97,0,0,38
O=C(NCC(=O)N1CCc2ccccc2C1)c1ccccc1Cl,0,0,71,0[0.00184 µM],0,22
Cc1nnc(SCC(=O)c2c(N)n(C)c(=O)n(C)c2=O)n1Cc1ccccc1,22µM,0,0,0,0,0
CCc1cccc(NS(=O)(=O)c2ccc3c(c2)n(C)c(=O)n3C)c1,0,4.7µM,0,0,0,0
C/C(=N/NS(=O)(=O)c1ccc(Cl)cc1)c1cccc(NC(=O)c2ccc(Cl)cc2Cl)c1,0,0,84,?,0,33
Cc1ccccc1NC(=O)CCN1CCc2ccccc2C1,0,0,0,?,0,0
CC1(C)CC(=O)c2sc(NS(=O)(=O)c3ccc([N+](=O)[O-])cc3)nc2C1,0,?,0,0,0,46
O=C(O)c1cnc(-c2ccccc2)nc1C(F)(F)F,0,?,0,0,0,0
O=C(NC(=S)N1CCN(c2ccccn2)CC1)c1ccccc1,0,0,0,0,0,0
O=C1c2ccccc2C(=O)N1c1ccc(Cl)cn1,0,?,0,-,0,0
COc1cccc(/C=N/Nc2nc3ccccc3[nH]2)c1O,0,2.33µM,94.3,?,0,51.9
CC(=O)Nc1ccc(Cl)c(-c2nc3ncccc3o2)c1,0,0,0,-,0,0
COc1ccc(C2NC(=S)NC3=C2CCc2cc(OC)ccc23)cc1 (stereo not drawn),0,5.86µM,0,?,0,0
COc1cccc(/C=C/C(=O)OCC(=O)c2c[nH]c3ccccc23)c1OC,0,0,0,?,0,11
Cc1cc(C)cc(OC(=O)c2cccnc2)c1,0,?,0,0,0,0
Cc1cccc(C)c1NC(=O)Cn1c(CN2CCCCC2)nc2ccccc2c1=O,0,0,0,15µM,0,0
O=c1c(C=NCc2ccccc2)c(NCc2ccccc2)nc2ccccn12,0,0,80,0,0,0
SMILES,SARS PLpro yeast,Pf growth 96h,Shiga inhibitor,Pf growth 48h,AMA1 RON2 block,Cycloheximide cs
Cc1cc(Nc2cc(C(=O)O)ccc2C)n2ncnc2n1,0,0,0,-,0,0
O=C(Nc1ccc(F)cc1F)c1ccc2ncsc2c1,0,0,97,0,0,63
COc1ccccc1CCC(=O)Nc1ccc(OC)c(S(=O)(=O)N2CCOCC2)c1,0,?,-,0,0[11.6 µM],-
Cc1nn(CC(=O)N(C)Cc2ccccc2)c(=O)c2cccn12,0,0,46.1,0,0,0
CC(/C=C/c1ccco1)=N\NC(=O)c1cc(C)[nH]n1,0,0,0,0,0,0
CCN1CCN(C(=O)C2CCCN(S(=O)(=O)c3cc(Cl)ccc3Cl)C2)CC1 (stereo not drawn),0,0,0,?,0,0
